Source: PubChem BioAssay AID434970 (Sanford-Burnham Center for Chemical Genomics, 2010)
The whole screen tested about 11,000 compounds, of which about 310 (2.8%) were called active. No stated cut-off is given here; in the data, active means activity change below about -85%; inactive means the rest. Shown is part of a subset that was picked to be rich in actives.

These molecules were tested on intestinal alkaline phosphatase [Mus musculus] (assay: activators of mouse IAP, confirmation, biochemical, luminescence, single concentration (AID 434970)). Conditions: purified mouse IAP, CDP-Star luminescence, 30 min, at 10 µM; activation factor: measured here: IAP activation factor, stronger effect = higher value; activity change, negative = activation: stronger effect = lower value.

Row | SMILES | activation factor | activity change, negative = activation
1 | O=C(Nc1ccccc1-c1ccccc1)NC1CC2CCCC(C1)N2CCc1ccccc1 (stereo unspecified) | 1.76 | -76.2% (inactive)
2 | CCOC(=O)c1ccc(-n2c(C)nc3c(cnn3-c3ccc(Cl)cc3)c2=O)cc1 | 0.964 | 3.55% (inactive)
3 | CN(Cc1ccccc1)C(=O)Cn1cccc1C(=O)c1ccccc1 | 1.13 | -13.4% (inactive)
4 | COc1ccc(C2=NOC(Cn3nc(-c4ccccc4)cc3C(=O)NCc3ccc(C)cc3)C2)cc1 (stereo unspecified) | 1.57 | -57.5% (inactive)
5 | CCOC(=O)N1CCC(NC(=O)C2CCC(Cn3c(=O)[nH]c4ccccc4c3=O)CC2)CC1 (stereo unspecified) | 0.908 | 9.15% (inactive)
6 | CC(C)(C)c1ccc(OC(=O)c2cccnc2)cc1 | 1.01 | -0.6% (inactive)
7 | Cc1cc(C)cc(NC(=O)Nc2ccc(-n3ccc(C(F)(F)F)n3)cc2)c1 | 2.36 | -136% (active)
8 | CC(=O)c1cccc(NC(=O)NC(C)C2CCCO2)c1 (stereo unspecified) | 1.12 | -12.2% (inactive)
9 | C#CCOCCOCCOCCNc1nc(N2CCN(C(=O)CCCCCCCCCCNC(=O)[C@H](CCCCN)n3cc(CCO)nn3)CC2)nc(N2CCN(C(=O)CCCCCCCCCCNC(=O)[C@H](CCCN=C(N)N)n3cc(C[C@@H](C)CC)nn3)CC2)n1 | 3.04 | -204% (active)
10 | O=C(Nc1ccc(-n2ccc(C(F)(F)F)n2)cc1)Nc1cccc(Cl)c1 | 1.92 | -91.7% (active)
11 | O=C(O)[C@H]1CC=C[C@H]2CCN(Cc3ccc(Cl)c(Cl)c3)C(=O)[C@@H]12 | 1.05 | -5.25% (inactive)
12 | O=C(NCCc1ccc(F)cc1)N1CCOCC1 | 1.01 | -0.6% (inactive)
13 | CC(=O)N1c2ccccc2C(C)(c2ccccc2)CC1(C)C (stereo unspecified) | 0.98 | 2% (inactive)
14 | COc1cc(C2CC(=O)Oc3ccc(C(C)(C)C)cc32)cc(OC)c1OC (stereo unspecified) | 1.07 | -6.8% (inactive)
15 | CCOC(=O)c1c(N)sc(C(O)(C(F)(F)F)C(F)(F)F)c1-c1ccccc1 | 1.07 | -6.55% (inactive)
16 | COc1ccc(-c2noc(CCC(=O)N3CCN(c4ccc(F)cc4)CC3)n2)cc1 | 1.1 | -10.3% (inactive)
17 | CC(=O)c1ccc(NC(=O)CCn2c(=O)oc3ccccc32)cc1 | 1.03 | -3.25% (inactive)
18 | Cc1cccc(NC(=O)NCCCCc2ccccc2)c1 | 2.38 | -138% (active)
19 | O=C(c1ccc(F)cc1)N1CCN(c2cc(=O)[nH]nc2-c2ccccc2)CC1 | 1.17 | -17.4% (inactive)
20 | CCOC(=O)C1=CN(CC)S(=O)(=O)NC1c1ccc(F)c(Cl)c1 (stereo unspecified) | 1.1 | -9.6% (inactive)
21 | CCn1nnnc1SCC(=O)c1cccc(OC)c1 | 0.96 | 4.05% (inactive)
22 | Cc1noc2ncnc(Sc3c(Cl)cccc3Cl)c12 | 0.906 | 9.4% (inactive)
23 | CC(=O)Nc1ccc(C(=O)OCC(=O)NC(=O)NC2CCCCC2)cc1 | 0.997 | 0.3% (inactive)
24 | Cc1ccc(S(=O)(=O)N2CCN(C(=O)CSc3nc4ccccc4c(=O)[nH]3)CC2)c(C)c1 | 1.1 | -10.3% (inactive)
25 | COc1ccc(NS(=O)(=O)c2ccc(OC)c(OC)c2)cc1OC | 0.945 | 5.5% (inactive)
26 | CCCN(/C=N/c1sc2c(c1C#N)CCCCC2)CCC | 0.953 | 4.7% (inactive)

Row | SMILES | activation factor | activity change, negative = activation
27 | CC(C)Oc1ccc(/C=N/NC(=O)C(CSCc2ccccc2)NC(=O)c2ccc([N+](=O)[O-])cc2)cc1 (stereo unspecified) | 0.941 | 5.95% (inactive)
28 | O=C(NCC(=O)N(c1ccccc1)C(C(=O)NC1CCCCC1)c1ccncc1)c1ccco1 (stereo unspecified) | 1.01 | -1.1% (inactive)
29 | Cc1cccc(NC(=O)/C(=C\c2ccco2)NC(=O)c2cccs2)c1 | 0.978 | 2.15% (inactive)
30 | CC(=O)Nc1ccc(NS(C)(=O)=O)cc1 | 0.891 | 10.9% (inactive)
31 | Cc1ccc(NC(=S)NCCSc2ccc(Cl)cc2)cc1 | 1.45 | -45.4% (inactive)
32 | CCCCCCN(C(=O)CCCN1C(=O)NC(c2ccc(-c3ccccc3)cc2)C(C(=O)OCc2ccccc2)=C1C)C(C)C(=O)NCCCC (stereo unspecified) | 1.42 | -41.5% (inactive)
33 | CC(NC(=S)NCc1ccc(F)cc1)C12CC3CC(CC(C3)C1)C2 (stereo unspecified) | 4.19 | -319% (active)
34 | O=S(=O)(Nc1ccccc1)c1ccc(Oc2ncc(C(F)(F)F)cc2Cl)cc1 | 0.903 | 9.65% (inactive)
35 | N#Cc1nc(COc2ccc(Cl)cc2)oc1N1CCCCCC1 | 0.964 | 3.6% (inactive)
36 | Cc1ccc(C)c(CN2CCC(CNC(=O)Nc3cccc(Cl)c3C)CC2)c1 | 2.47 | -147% (active)
37 | CSc1nc2n(n1)C(c1cccc(F)c1)C(C(=O)Nc1ccc(C)cc1C)=C(C)N2 (stereo unspecified) | 0.93 | 6.95% (inactive)
38 | COc1cc(-c2nnc3n2N=C(c2ccccc2)CS3)cc(OC)c1OC | 0.996 | 0.4% (inactive)
39 | COc1ccc(C2=NOC(Cn3nc(-c4ccccc4)cc3C(=O)NCc3ccccc3OC)C2)cc1 (stereo unspecified) | 1.68 | -67.7% (inactive)
40 | COCC(C)NCc1cccc(OC)c1OC (stereo unspecified) | 1.14 | -14.2% (inactive)
41 | CCn1cc(CN2CCC(C(=O)Nc3cccc(-c4cccc(Cl)c4)c3)CC2)c(C)n1 | 4.96 | -396% (active)
42 | C[C@H](CO)N1C[C@H](C)[C@@H](CN(C)S(=O)(=O)c2cccs2)Oc2ccc(NC(=O)Nc3ccccc3)cc2C1=O | 2.52 | -152% (active)
43 | COC(=O)c1ccc(Nc2cc(C)nc3ncnn23)cc1 | 1.03 | -3.5% (inactive)
44 | COC(=O)CC1C(=O)NCCN1C(=O)Nc1ccccc1 (stereo unspecified) | 0.938 | 6.25% (inactive)
45 | Cc1cccc(C)c1NC(=O)CS(=O)CC(=O)NC1CCCc2ccccc21 (stereo unspecified) | 1.11 | -11.2% (inactive)
46 | C[C@H](CO)N1C[C@H](C)[C@@H](CN(C)C(=O)Nc2ccc(C(F)(F)F)cc2)Oc2ccc(NC(=O)Nc3ccccc3)cc2C1=O | 1.71 | -71.5% (inactive)
47 | COc1ccc(C(=O)NC(Oc2ccccc2)C(Cl)(Cl)Cl)cc1 (stereo unspecified) | 1.06 | -6.15% (inactive)
48 | COc1ccc(CNC(=S)Nc2ccc(F)c(Cl)c2)cc1OC | 1.56 | -56.2% (inactive)
49 | CC(=O)c1sc(Nc2nc(C)cc(C)n2)nc1C | 0.928 | 7.2% (inactive)
50 | COc1cc2c(cc1OC)[C@@H](NC(=O)COc1ccccc1)[C@H](OCc1ccccc1)C2 | 1.07 | -6.55% (inactive)
51 | CCCCN1CCc2c([nH]c3c(C)cccc23)C1=O | 1.06 | -6.35% (inactive)
52 | Cc1ccc(Nc2c3c(nc4ncnn24)CC(C)CC3)cc1 (stereo unspecified) | 1.02 | -2.1% (inactive)

Row | SMILES | activation factor | activity change, negative = activation
53 | COc1ccc(S(=O)(=O)N(C)C[C@H]2Oc3ccc(NC(=O)Nc4ccccc4)cc3C(=O)N([C@H](C)CO)C[C@@H]2C)cc1 | 2.15 | -115% (active)
54 | CCCCC(=O)Nc1ccc(NC(=O)c2cccnc2)cn1 | 1.06 | -5.55% (inactive)
55 | O=[N+]([O-])c1ccc2n[nH]nc2c1 | 1.02 | -2.4% (inactive)
56 | COc1ccc(Cl)cc1NC(=S)NCCC(c1ccccc1)c1ccccc1 | 2.07 | -107% (active)
57 | CC(C)OC(=O)CSc1nc2cccnc2n1C1CCCCC1 | 0.982 | 1.75% (inactive)
58 | O=C(N/C=C/c1ccccc1)Nc1ccc(Cl)cc1 | 2.71 | -171% (active)
59 | O=C(CN1CCN(Cc2ccc(Cl)cc2)CC1)N/N=C/c1ccncc1 | 0.975 | 2.5% (inactive)
60 | O=C(Nc1nc(-c2ccccc2)cs1)NC1CCCCC1 | 1.61 | -61.4% (inactive)
61 | Cc1ccccc1C(=O)/C=C1\NC(=O)CS1 | 1.05 | -5.35% (inactive)
62 | Cc1cc(C)cc(NC(=S)NCc2ccc3c(c2)OCO3)c1 | 1.81 | -80.9% (inactive)
63 | C#CCOCCOCCOCCNc1nc(N2CCN(C(=O)CCCCCCCCCCNC(=O)[C@@H](CCSC)n3cc(CCO)nn3)CC2)nc(N2CCN(C(=O)CCCCCCCCCCNC(=O)[C@H]([C@@H](C)CC)n3cc(CCCCCN)nn3)CC2)n1 | 7.35 | -635% (active)
64 | Cc1nn(C)c(C)c1NC(=O)Nc1ccc(Cl)c(Cl)c1 | 1.62 | -62.2% (inactive)
65 | Cc1nn(Cc2ccc(Cl)cc2)c(C)c1NC(=O)c1c(-c2ccccc2)noc1C | 1.03 | -2.7% (inactive)
66 | Cc1ccc(NC(=O)C2CC(=O)n3c(nc4ccccc43)N2)cc1C (stereo unspecified) | 2.2 | -120% (active)
67 | CCOC(=O)C1=CNS(=O)(=O)NC1c1cccc(O)c1 (stereo unspecified) | 1.05 | -5.15% (inactive)
68 | Cc1cc(C)cc(NC(=O)NCC2CCN(Cc3cc(C)ccc3C)CC2)c1 | 2.32 | -132% (active)
69 | COc1ccc(NC(=O)NCc2ccncc2)cc1 | 1.01 | -0.85% (inactive)
70 | O=C(Nc1cc(Cl)cc(Cl)c1)c1cnn2cccnc12 | 0.974 | 2.55% (inactive)
71 | CCNS(=O)(=O)c1ccc(NC(=O)Nc2cccc(C(F)(F)F)c2)cc1 | 1.77 | -76.7% (inactive)
72 | Cc1ccc2oc(-c3ccc(NC(=O)c4ccc5c(c4)OCO5)cc3)nc2c1 | 0.944 | 5.6% (inactive)
73 | O=C(CCCC(=O)N(CC(=O)NC1CCCCC1)Cc1ccccc1)Nc1ccccn1 | 1.16 | -15.6% (inactive)
74 | CCOC(=O)c1ccc(NC(=O)Nc2ccc3c(c2)OCCO3)cc1 | 2.06 | -106% (active)
75 | CCc1nnc(NC(=O)C2CCCN2C(=O)Nc2ccccc2OC)s1 (stereo unspecified) | 1.12 | -12.2% (inactive)
76 | CCOc1ccc(-c2cc(CCCC(=O)NCCc3ccccc3)no2)cc1 | 1.07 | -6.9% (inactive)
77 | Cc1cccc(NC(=O)C2CC(=O)n3cnnc3S2)c1 (stereo unspecified) | 0.843 | 15.8% (inactive)
78 | COc1ccc(NC(=S)NCC2CCCO2)c(OC)c1 (stereo unspecified) | 0.95 | 4.95% (inactive)
